Screening data as filed in PubChem.
12-LOX inh: Primary qHTS assay for inhibitors of human arachidonate 12S-lipoxygenase (ALOX12): Round 2; purified 12hLO, xylenol orange hydroperoxide absorbance; AID 1671190, 2021; Polyunsaturated fatty acid lipoxygenase ALOX12 (Homo sapiens), P18054; Potency, µM (highest dose often 108 µM), without a hit: top-dose activity change, negative = inhibition, usual class: inhibitors; 1.1% of 580,000 active; further: potency means the concentration at half of the fitted maximal effect
Target sequence (P18054 whole entry, looked up): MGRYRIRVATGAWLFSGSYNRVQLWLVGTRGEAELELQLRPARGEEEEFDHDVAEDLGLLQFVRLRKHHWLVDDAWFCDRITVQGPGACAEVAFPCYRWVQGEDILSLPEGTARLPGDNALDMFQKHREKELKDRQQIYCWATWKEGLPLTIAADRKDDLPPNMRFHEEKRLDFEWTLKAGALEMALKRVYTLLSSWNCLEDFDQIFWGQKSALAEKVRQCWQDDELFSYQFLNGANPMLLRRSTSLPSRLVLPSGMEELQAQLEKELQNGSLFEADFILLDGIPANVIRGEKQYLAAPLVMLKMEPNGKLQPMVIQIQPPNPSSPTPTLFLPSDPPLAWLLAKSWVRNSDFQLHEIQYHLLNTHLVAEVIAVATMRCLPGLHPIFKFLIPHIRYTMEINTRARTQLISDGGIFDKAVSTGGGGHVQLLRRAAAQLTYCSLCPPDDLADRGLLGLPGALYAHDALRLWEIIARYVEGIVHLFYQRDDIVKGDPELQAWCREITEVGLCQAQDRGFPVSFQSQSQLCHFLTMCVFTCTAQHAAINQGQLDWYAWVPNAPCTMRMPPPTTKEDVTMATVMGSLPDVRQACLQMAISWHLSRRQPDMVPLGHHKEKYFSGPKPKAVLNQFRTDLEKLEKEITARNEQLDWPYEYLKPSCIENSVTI
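Purified human 12hLO (150 nM final) in 25 mM Hepes, 0.01% Triton X-100, pH 7.0 was preincubated 15 min at room temperature with compound. Then 40 uM arachidonic acid was added, 30 min. Hydroperoxide was read by Fe-XO absorbance ratio 573/405 nm.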
HT1080 IDH1KD tx: qHTS for induction of synthetic lethality in tumor cells producing 2HG: qHTS for the HT-1080-IDH1KD cell line; HT-1080 IDH1 knockdown viability, ATP luminescence, 48 h; Potency, µM (series often up to 46.1 µM), without a hit: at the highest dose activity, negative = toxicity, actives largely listed as cytotoxic; 2% of 360,000 active;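 further: potency means the concentration at half of the fitted maximal effect; 0% = DMSO wells and -100% = cell-free medium wells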
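Assay cells: HT-1080 with IDH1 knockdown, 750 per well, RPMI/5% FBS. Exposure: 48 h at 37 °C following 2 h pre-incubation. Read: CellTiter-Glo luminescence; fitted concentration-response, curve class assigned.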
TDP1 cell CPT: qHTS for Inhibitors of human tyrosyl-DNA phosphodiesterase 1 (TDP1): qHTS in cells in presence of CPT; chicken DT40 Tdp1-/-;hTDP1 cells + 20 nM CPT, ATP luminescence, 48 h; Potency, µM (highest dose often 46.2 µM), without a hit: top-dose activity change, negative = growth inhibition, hits mostly inhibitors; 12% of 420,000 active; further: potency means the concentration at half of the fitted maximal effect; nearly all actives have a fitted effect of over 55% in size
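Chicken DT40 Tdp1-/- cells stably complemented with human TDP1 were seeded at 400 cells/well in medium containing 20 nM camptothecin, exposed to pin-transferred compounds, and grown at 37 °C for at least 48 hr. Viability was read as ATP luminescence.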
DT40 TDP1 no CPT: qHTS for Inhibitors of human tyrosyl-DNA phosphodiesterase 1 (TDP1): qHTS in cells in absence of CPT. Potency, µM (titrated, usually from 46.2 µM), for inactives: at the highest dose activity change, negative = growth inhibition, actives largely listed as inhibitors. 15% of 420,000 active. AID 686978, 2013. DT40 Tdp1-/- hTDP1 cells, no CPT, ATP luminescence, 48 h; further: potency means the concentration at half of the fitted maximal effect; nearly all actives have a fitted effect of over 55% in size
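A cellular qHTS used chicken DT40 cells lacking endogenous Tdp1 but carrying stably transfected human TDP1. Compounds were applied without camptothecin, and cell growth kinetics were judged by ATP-dependent luminescence after ≥48 hr.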
IL-1B inflam inh: qHTS for Inhibitors of Inflammasome Signaling: IL-1-beta AlphaLISA Primary Screen. THP-1 LPS/ATP IL-1B secretion, AlphaLISA, 16 h; stronger effect = lower value. 4.7% of 360,000 active. activity change, % at 57.5 µM; in the data active means activity change below about -50%; inconclusive means mostly about -30% to -49%
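THP-1 cells pretreated 1 hr with compounds (up to 57.5 uM final), then stimulated with LPS (250 ng/mL final) plus ATP (1.25 mM final); secreted IL-1B measured by AlphaLISA after 16 hr, decreased signal indicating inhibition.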
HT1080NT lethal: qHTS for induction of synthetic lethality in tumor cells producing 2HG: qHTS for the HT-1080-NT fibrosarcoma cell line; HT-1080-NT fibrosarcoma viability, CellTiter-Glo ATP luminescence, 48 h; Potency, µM (top dose mostly 46.1 µM), without a hit: at the top dose activity, negative = less viability, actives largely listed as cytotoxic; 1.6% of 360,000 active;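 further: NT is the 2HG producing partner of a matched IDH1 knockdown line; potency means the concentration at half of the fitted maximal effect; 0% = DMSO-treated cells and -100% = media-only wells without cells; nearly all actives have a fitted effect of over 55% in size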
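A 48-hour cytotoxicity screen used HT-1080-NT cells plated 2 hours before compound delivery. ATP-based CellTiter-Glo luminescence measured viability, normalized to DMSO and no-cell controls.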
* = called active by the depositor; u = inconclusive; x = no result shown; [ ] = remark or other dose. Only a selection was taken, and hits are over-represented in it overall. Unless noted, the call rests on the fitted dose curve; in most records, active means well fitted curve in the direction sought with a large enough effect; inconclusive means small, poorly fitted or top-dose-only effect, or another doubt; inactive means no such curve, though single readings can be large; an effect the other way counts as inactive or inconclusive. Unless noted, on the % scale 0 is the no-effect control and ±100 the full control effect.

SMILES | 12-LOX inh | HT1080 IDH1KD tx | TDP1 cell CPT | DT40 TDP1 no CPT | IL-1B inflam inh | HT1080NT lethal
COc1ccc(C(=O)N[C@@H]2CCC[C@@H]2C(=O)NCc2cc(F)cc(F)c2)cn1 | 6.8% | x | x | x | x | x
OCCN1CCN(Cc2ccc3c(c2)CN(Cc2cc4ccccc4o2)CCO3)CC1 | 8.9% | x | 1.2%[9.04 µM] | -21.4% | x | x
CC(=O)c1cccc(-c2ccnc3c2CC(C(=O)Nc2ccc(Cl)cc2)O3)c1 (stereo not given) | -7.6% | 16.4µM* | u | 20.6µM* | -7.9 | u
Cc1ccc(NC(=O)CN(c2ccc(Cl)cc2)S(=O)(=O)c2cc([N+](=O)[O-])ccc2Cl)cc1 | u | -19.8% | u | 23.1µM* | -98.6* | -18.1%
Cc1noc(C)c1S(=O)(=O)NC(=O)C1(C)CCN1C(=O)CC(c1ccccc1)c1ccccc1 (stereo not given) | u | 19.2% | 9.2µM* | 20.6µM* | 0.5 | 16.5%
CCCOc1ccc(C(O)C(CN2CCOCC2)c2ccccc2)cc1 (stereo not given) | -29.9% | 0.8% | 9.8% | -11.8% | -1.6 | -0.9%
CCc1cccc(NC(=O)C2CCN(S(=O)(=O)c3cccc(-c4noc(C)n4)c3)CC2)c1 | -17.1% | x | u | 20.6µM* | x | x
CCOC(=O)Cc1csc(NC(=O)CSc2nc(=O)[nH]c3c2CCCC3)n1 | -53.7% | -1.0% | 4.6% | u | -3.8 | 1.7%
Oc1cccc2ccc(/C=C/c3ccccc3Cl)nc12 | -18.0% | -28.1% | 9.2µM* | 7.31µM* | 28.6 | -9.6%
CC1CC(C)(C)CC2(C1)NC(=O)N(CC(=O)N1CCN(S(=O)(=O)c3cccc(Cl)c3Cl)CC1)C2=O (stereo not given) | u | -22.6% | 18.4µM* | u | -22.3 | -1.2%
Nc1nc(Cl)cc(-c2ccccc2)n1 | -28.7% | 0.0% | 3.1% | -15.2% | -50.1* | 2.3%
O=C(NC(Cc1ccccc1)c1nc2ccccc2[nH]1)c1ccc(Cl)c([N+](=O)[O-])c1 (stereo not given) | -13.9% | u | 10.3µM* | 23.1µM* | -164.8* | 20.6µM*
O=[N+]([O-])c1cccnc1Nc1ccc(Cl)cc1 | -2.9% | 4.0% | 1.9% | 0.7% | 4.4 | -1.1%
COc1ccc(NCC(O)COc2ccc(C(C)(C)C)cc2)cc1 (stereo not given) | -0.6% | u | u | u | -65.3* | u
CS(=O)(=O)c1ccccc1-c1nnc(NC(=O)c2ccc(S(=O)(=O)N3CCCC3)cc2)o1 | -12.7% | -22.8% | -11.1% | -3.1% | -2.0 | -9.2%
O=C(NC(=S)Nc1ccccc1N1CCCCC1)c1ccco1 | u | -8.2% | 14.6µM* | u | 14.1 | -1.8%
Cc1cccnc1C(c1ccc(F)cc1)N(C)C(=O)C1CCN(CCOc2ccc(Cl)cc2Cl)CC1 (stereo not given) | u | -29.0% | 25.9µM* | 20.6µM* | -56.3* | u
CC1=C(C(=O)Nc2cccc(C(=O)NC3CCCCC3C)c2)SCCO1 (stereo not given) | -5.0% | -1.4% | 16.4µM* | u | -0.5 | 19.0%
CCOc1ccc(NC(=O)CSc2nc3ccsc3c(=O)n2CC)cc1 | 0.0% | x | -22.3% | -19.8% | x | x
Cc1cc(C)c(SCC(=O)NC(C)(C)C)c(C)c1 | 6.5% | x | x | x | x | x
COC(=O)/C=C/C(=O)Nc1cccc(C(F)(F)F)c1 | -15.2% | -10.9% | 9.2µM* | 14.6µM* | -104.0* | -2.7%
CC(C)CC(N)c1csc(Nc2ccc(C(=O)N(C)Cc3ccccc3)cn2)n1 (stereo not given) | -0.2% | 5.8µM* | 5.17µM* | 5.8µM* | -13.6 | 4.61µM*
